TDP43 rescue: qHTS of TDP-43 Inhibitors; TDP-43 expressing yeast growth rescue, BacTiter-Glo, 24 h; Potency, µM (series often up to 46.1 µM), actives largely listed as activators; 410,000 compounds, 1.8% hits; also: nearly all actives have a fitted effect of over 50% in size
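Luminescence from BacTiter-Glo reports growth of TDP-43-expressing yeast after 24 hr at 30 deg C with compound. Cells were raffinose-pregrown to mid-log, then seeded in galactose medium at OD600=0.02.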
Abeta rescue: qHTS for compounds that reverse cellular toxicity of Amyloid beta (A-beta) peptide in yeast: Primary Screen. yeast expressing A-beta42, growth rescue, OD600, 48 h; response scale: 0% DMSO, 100% iron-clioquinol control. Potency, µM (top dose mostly 46.1 µM), most hits filed as activators. 410,000 compounds, 0.063% hits; also: nearly all actives have a fitted effect of over 55% in size
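Yeast A-beta toxicity model in growth medium with pinned compounds, 48 h at 30 C; growth read as absorbance at 600 nm. Normalized to FeCl3/clioquinol equimolar mix (positive) and DMSO (negative).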
FUS suppressor: qHTS for Suppressors of FUS Proteinopathy: Primary screen using FUS-linked yeast assay; S. cerevisiae FUS-expressing, growth rescue, OD600, 24 h; Potency, µM (titrated, usually from 76.6 µM), hits mostly activators; 390,000 compounds, 0.24% hits; AID 1347120, 2019; also: nearly all actives have a fitted effect of over 55% in size
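Quantitative HTS measuring growth restoration of FUS-toxic yeast. Galactose-induced cells (OD 0.005) were exposed 24hr at 30C to compounds at several concentrations, then absorbance at 600 nm was recorded.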
aSyn rescue: qHTS of alpha-syn Inhibitors; Yeast expressing alpha-synuclein, growth rescue, BacTiter-Glo, 24 h; Potency, µM (doses to about 46.1 µM), most hits filed as activators; 370,000 compounds, 0.14% hits; AID 652106, 2013; also: nearly all actives have a fitted effect of over 65% in size
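Galactose-induced alpha-syn yeast (OD600=0.02, raffinose-pregrown) + pinned cpd, 24 hr, 30 deg C; growth by BacTiter-Glo luminescence. Growth restoration scores as activation.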
Of the large screens only hits and unclear results are named; the others gave an inactive call; ! = not active in a repeat. An excerpt weighted towards active compounds, which were near 2.1% of everything screened. Calls follow the shape of the dose curve; as a rule, active = well fitted curve in the direction sought with a large enough effect; inconclusive = small, poorly fitted or top-dose-only effect, or another doubt; inactive = no such curve, though single readings can be large; an effect the other way counts as inactive or inconclusive.

COc1ccc(C2Nc3ccccc3C(=O)N2Cc2ccccc2)cc1COc1ccc(NC(C)=O)cc1 (stereo unspecified)	FUS suppressor 16µM (no result: TDP43 rescue, Abeta rescue, aSyn rescue)
CCc1cccc(C)c1NC(=O)C(CC)Sc1nncn2c1cc1occc12 (stereo unspecified)	TDP43 rescue 14µM (no result: aSyn rescue)
Cc1ccc(S(=O)(=O)Nc2ccc3ccccc3c2)cc1	aSyn rescue inconclusive (no result: FUS suppressor)
COC(=O)[C@H](CC(C)C)N1Cc2nnn(CC3CCCCC3)c2-c2cc(F)ccc2S1(=O)=O	none (no result: TDP43 rescue, Abeta rescue, aSyn rescue)
COC(=O)c1cccc(Nc2nc(-c3cccnc3)nc3ccccc23)c1	none
CC1(C)N=C(SCC(=O)Nc2ccc(Cl)cc2)C(c2ccccc2)=N1	TDP43 rescue 32µM
Cc1c(C(=O)Nc2cccnc2)oc2ccc(Br)cc12	TDP43 rescue 8.9µM
CC(C)C(=O)Nc1ccc(N2CCN(C(=O)c3cccs3)CC2)cc1	none
COC(=O)c1ccc2nc(-c3ccc(C)cc3)c(Cc3ccccc3OC)n2c1	none
COc1cc(/C=N/N2CCOCC2)ccc1OCc1ccc(Cl)cc1	TDP43 rescue 11µM
CC(C)(C)C(=O)NC(=S)NNC(=O)c1ccc(Cl)cc1Cl	aSyn rescue 5µM
O=C(Nc1ccc2c(c1)OCCO2)C(c1cc2ccccc2o1)N1CCC(Cc2ccccc2)CC1 (stereo unspecified)	FUS suppressor 16µM
O=C(CC1CCCC1)N1CC[C@H]2[C@H](CCCN2Cc2ccccc2)C1	none (no result: TDP43 rescue, Abeta rescue, aSyn rescue)
Cc1ccc(CSc2cn(CC(=O)N3CCCC3)c3ccccc23)cc1	TDP43 rescue 22µM, FUS suppressor inconclusive (no result: aSyn rescue)
O=C1NC(c2ccc(Br)cc2)Nc2ccccc21 (stereo unspecified)	none
COc1ccc(S(=O)(=O)Nc2ccc3ccccc3c2)cc1C	TDP43 rescue inconclusive, aSyn rescue 22µM
OC(c1ccc(F)c(F)c1)c1nc(-c2cccc(F)c2)cs1 (stereo unspecified)	TDP43 rescue 22µM
CCC(=O)N1CCc2cc(Br)c(S(=O)(=O)N3CCCC(C(=O)NC(C)(C)C)C3)cc21 (stereo unspecified)	none (no result: TDP43 rescue, Abeta rescue, aSyn rescue)
CCn1c(=O)c2cc(C(=O)NCCCN3CCN(c4ccc(F)cc4)CC3)sc2c2ccccc21	none (no result: aSyn rescue)
N#Cc1c(-c2cccc([N+](=O)[O-])c2)nc2n(c1=O)CCS2	TDP43 rescue 11.2µM, Abeta rescue inconclusive
CCCN(CC(=O)Nc1cc(Cl)cc(Cl)c1)CC(=O)Nc1ccc(F)c(F)c1F	TDP43 rescue 28µM, Abeta rescue inconclusive
OC(c1ccc(F)c(F)c1)c1nc(-c2ccccc2)cs1 (stereo unspecified)	TDP43 rescue 14µM
CSc1nc(NCCOCCO)c2sc3nc(-c4ccco4)c4c(c3c2n1)CCC4	FUS suppressor inconclusive
CC1(Cc2ccccc2OC(F)(F)F)C(=O)Nc2ccc(S(=O)(=O)NC3CCCCC3)cc21 (stereo unspecified)	none
COc1cccc(C(O)c2nc(/C=C/c3ccccc3)cs2)c1 (stereo unspecified)	TDP43 rescue 22µM, aSyn rescue inconclusive
COc1cccc(Nc2ncccc2C(=O)Nc2ccccc2)c1	TDP43 rescue 22µM
O=S(=O)(NCCc1csc(-c2cccnc2)n1)c1ccc(F)cc1	TDP43 rescue 14µM (no result: FUS suppressor)
Oc1cccc(-c2csc(C(O)(c3ccccc3)C(F)(F)F)n2)c1 (stereo unspecified)	TDP43 rescue 22µM, aSyn rescue inconclusive
CCCNC(=O)N(C)C[C@H]1Oc2cc(Br)ccc2S(=O)(=O)N([C@@H](C)CO)C[C@@H]1C	none
Cc1cccc(CNC(=S)OC2CCC23CCC(c2ccccc2)CC3)c1 (stereo unspecified)	none (no result: TDP43 rescue, Abeta rescue, aSyn rescue)
CC(=O)NC(c1cccc(F)c1)c1nc(-c2cccc(C(C)C)c2)cs1 (stereo unspecified)	TDP43 rescue 25µM, FUS suppressor inconclusive, aSyn rescue inconclusive
O=C(N/N=C/c1cccc2cccnc12)c1ccccc1O	Abeta rescue inconclusive, aSyn rescue 22µM
Cc1cccc(N2CCN(C(=O)c3cccn3-c3nnc(N4CCCCC4)s3)CC2)c1C	FUS suppressor inconclusive (no result: aSyn rescue)
CC[C@H](CCCCCC#N)CCC(=O)N(c1ccccc1)c1ccccc1	none (no result: TDP43 rescue, Abeta rescue, aSyn rescue)
COc1ccc(C(C)(O)c2nc(-c3ccc(F)c(Cl)c3)cs2)cc1 (stereo unspecified)	TDP43 rescue 18µM, Abeta rescue inconclusive
N/C(=N\OC(=O)c1ccc(Cl)c([N+](=O)[O-])c1)c1ccccc1	TDP43 rescue 13µM
O=C(C1CCCN(S(=O)(=O)c2cccc3nsnc23)C1)N1CCN(c2ccccc2)CC1 (stereo unspecified)	none (no result: aSyn rescue)
O=C(CSc1cccc[n+]1[O-])c1cccs1	none
COc1ccc(-c2cc(C(=O)N3CCN(c4ccccc4)CC3)no2)cc1	TDP43 rescue 11µM
COc1cc(OC)cc(C(=O)NNc2nc3cc4c(cc3s2)OCO4)c1	TDP43 rescue 10µM
Cn1c(SCc2nc(-c3ccc(Cl)cc3)no2)nnc1-c1ccco1	TDP43 rescue 13µM
Cc1ccc(OCc2nc3ccccc3n2C(C)C(=O)Nc2c(C)cccc2C)cc1 (stereo unspecified)	TDP43 rescue 25µM
CCc1cc(=O)oc2cc(C)c(CN3CCCC(C)C3)c(O)c12 (stereo unspecified)	FUS suppressor 7.08µM
C[C@H](NC(=O)c1[nH]cnc1C(=O)Nc1ccccc1)c1ccccc1	TDP43 rescue 25.1µM
Cc1ccc(C)c(NC(=O)Cn2nnc(-c3ccncc3)n2)c1	none (no result: TDP43 rescue, Abeta rescue, aSyn rescue)
COc1ccc(-c2nc(CCNC(=O)c3c(F)cccc3Cl)cs2)cc1	TDP43 rescue 18µM (no result: aSyn rescue)
CCOC(=O)Cc1csc(NC(=O)c2cccc(Cl)c2)n1	TDP43 rescue inconclusive
O=C(Nc1cccc(OC(F)(F)F)c1)C1Cc2c(-c3ccc(Cl)cc3)ccnc2O1 (stereo unspecified)	aSyn rescue inconclusive
CCOc1ccc(CCNC(=O)c2cnc3c(-c4ccccc4)c(C)nn3c2C)cc1OCC	none (no result: aSyn rescue)
CC(C)CC(=O)NC(=S)Nc1ccc(N2CCN(C(=O)c3cccs3)CC2)cc1	TDP43 rescue 18µM
Oc1ccc(Br)cc1C1C=C(c2ccc3c(c2)OCO3)NC(c2ccc(F)c(Br)c2)N1 (stereo unspecified)	none (no result: TDP43 rescue, Abeta rescue, FUS suppressor)
Cc1cccc(Nc2nc(N)c([N+](=O)[O-])c(N3CCC(C)CC3)n2)c1	TDP43 rescue 25µM
O=C(CCn1c(=O)sc2ccccc21)Nc1nc2ccccc2s1	TDP43 rescue 28µM
COCCN1Cc2cccc(C(=O)Nc3ccc(C)c(F)c3)c2C1=O	TDP43 rescue 12.6µM (no result: aSyn rescue)
COc1ccc(C(C)(O)c2nc(-c3ccccc3)cs2)cc1 (stereo unspecified)	TDP43 rescue 8.9µM, Abeta rescue inconclusive, aSyn rescue inconclusive
COc1[nH]c(/N=C/c2ccco2)c(C#N)c1C#N	none (no result: TDP43 rescue, Abeta rescue, FUS suppressor)
O=C(NC(=S)NCc1ccccc1Cl)c1cccs1	TDP43 rescue 18µM (no result: FUS suppressor)
CCN(CC)c1ccc(-c2nnc(SCC(=O)NCc3ccco3)n2CC)cc1	none (no result: TDP43 rescue, Abeta rescue, FUS suppressor)
